# Assay outcomes from PubChem.
# This is a sample that favours compounds with a hit; in the whole collection about 17% have one here.
# HT1080-NT tox – kills 2HG-producing HT-1080-NT fibrosarcoma cells | actives 1.6% (n = 360,000) | HT-1080-NT fibrosarcoma viability, CellTiter-Glo ATP luminescence, 48 h | Potency, µM (doses to about 46.1 µM), for the others: at the top dose activity, negative = less viability, actives largely listed as cytotoxic;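 also: NT is the 2HG producing partner of a matched IDH1 knockdown line; 0% = DMSO-treated cells and -100% = media-only wells without cells; nearly all actives have a fitted effect of over 55% in size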
#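 Viability by CellTiter-Glo luminescence after 48 h compound exposure at 37C of HT-1080-NT cells (750/well, RPMI, 5% FBS). % activity scaled between DMSO wells and medium-only wells, then curve-fitted and categorized by curve class.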
# HepG2 viability – counter-screen for TGF-b inhibitors: cytotoxicity in HepG2 cells; actives 0.76% (n = 410,000); AID 588856; Potency, µM (highest dose often 46.1 µM), for the others: at the highest dose activity change, negative = cytotoxicity, most hits filed as cytotoxic; HepG2 CAGA-GFP viability, ATP luminescence, 18 h
#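 HepG2 CAGA-GFP cells (1000/well, DMEM with 1% FBS) received compound, then TGF-beta at 500 pg/mL final, and were incubated 18 hours at 37 degrees C. Viability was read by CellTiter-Glo luminescence. Media-only wells were set as complete cell-killing and DMSO as no toxicity.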
# TDP1 cell noCPT – qHTS for Inhibitors of human tyrosyl-DNA phosphodiesterase 1 (TDP1): qHTS in cells in absence of CPT | actives 15% (n = 420,000) | Potency, µM (titrated, usually from 46.2 µM), inactives show at the highest dose activity change, negative = growth inhibition, usual class: inhibitors | DT40 Tdp1-/- hTDP1 cells, no CPT, ATP luminescence, 48 h | AID 686978, 2013; also: % is scaled to controls: 0 for no effect and ±100 for the full control effect; nearly all actives have a fitted effect of over 55% in size
#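 Seeded 400 DT40-hTDP1 cells/well (vehicle DMSO, no 20 nM CPT); pinned compounds; ≥48 hr at 37 °C; CellTiter-Glo luminescence as viability measure.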
# HT1080 IDH1KD tx – HT-1080 IDH1 knockdown cell toxicity (counter line). HT-1080 IDH1 knockdown viability, ATP luminescence, 48 h. actives 2% (n = 360,000). Potency, µM (top dose mostly 46.1 µM), without a hit: at the highest dose activity, negative = toxicity, most hits filed as cytotoxic. AID 686971;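 also: 0% = DMSO wells and -100% = cell-free medium wells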
#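 Luminescent ATP read-out (CellTiter-Glo, 10 min at room temperature) after 48 h compound exposure at 37 °C gave viability of IDH1-knockdown HT-1080 cells. Activity was normalised to DMSO and cell-free wells, then fitted as concentration-response curves.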
# TGFb inhibitor – TGF-b pathway inhibition. AID 588855. HepG2 CAGA-GFP TGF-b/SMAD3 reporter, GFP fluorescence, 18 h; TGF-beta stimulated, 500 pg/mL final. actives 1.2% (n = 410,000). Potency, µM (top dose mostly 46.1 µM), for the others: top-dose activity, negative = inhibition, usual class: inhibitors; also: % is scaled to controls: 0 for no effect and ±100 for the full control effect; nearly all actives have a fitted effect of over 65% in size
#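 Inhibition of TGF-beta-driven CAGA-GFP reporter expression in HEPG2 cells is measured by cellular GFP fluorescence after 18 h stimulation with 500 pg/mL recombinant TGF-beta in 1% FBS medium at 37 degrees C.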
# TDP1 cell CPT – DT40-hTDP1 cell growth loss with CPT; chicken DT40 Tdp1-/-;hTDP1 cells + 20 nM CPT, ATP luminescence, 48 h; Potency, µM (titrated, usually from 46.2 µM), for the others: top-dose activity change, negative = growth inhibition, hits mostly inhibitors; actives 12% (n = 420,000); AID 686979; also: % is scaled to controls: 0 for no effect and ±100 for the full control effect; nearly all actives have a fitted effect of over 55% in size
#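 Cell growth measured by CellTiter-Glo luminescence after a minimum 48 h, 37 C compound exposure with 20 nM CPT in Tdp1-knockout DT40 cells stably expressing hTDP1, seeded 400/well; qHTS titration format.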
# * marks the source's active call; other numbers are inactive results; ? = inconclusive; nt = no result given. Calls follow the shape of the dose curve; as a rule, active = well fitted curve in the direction sought with a large enough effect; inconclusive = small, poorly fitted or top-dose-only effect, or another doubt; inactive = no such curve, though single readings can be large; an effect the other way counts as inactive or inconclusive. Potency is read from the fitted curve at half-maximal effect.
SMILES,HT1080-NT tox,HepG2 viability,TDP1 cell noCPT,HT1080 IDH1KD tx,TGFb inhibitor,TDP1 cell CPT
Fc1ccc(-n2cc(CNCCc3cccnc3)c(-c3ccccc3Cl)n2)cc1,21µM*,-20%,23µM*,?,?,15µM*
CC(C)C(=O)N1c2ncnn2C2(CCCCC2)[C@@H]2CCCC[C@@H]21,nt,-4%,10µM*,nt,-21%,16µM*
O=C(NCc1ccccc1)c1c[nH]c2ccc(S(=O)(=O)Nc3ccc4c(c3)OCCO4)cc2c1=O,-27%,-38%,-29%,-26%,-25%,-24%
N=c1n(CCN2CCCCC2)c2ccccc2n1CC(=O)c1cccc([N+](=O)[O-])c1,0%,13µM*,18µM*,-2%,?,?
COc1cc(C(=O)NC2CC2)cc(OC)c1OC,-1%,nt,-5%,9%,nt,-11%
CC(=O)N1CCN(c2ccc(Nc3ncnc4c3oc3ccccc34)cc2)CC1,-18%,-23%,10µM*,?,8%,15µM*
CSc1nc2nc3c(cc2c(=O)n1-c1ccccc1C)CCCC3,-13%,17%,7.3µM*,-2%,?,7.3µM*
Cc1ccccc1C(=O)n1nc(-c2ccco2)nc1NCc1ccc(Cl)cc1,nt,10%,?,nt,13%,?
CC(C)C(Nc1ncnc2c1oc1ccccc12)C(=O)O (centres undefined),3%,-7%,2%,1%,19%,16%
CCN(CC)S(=O)(=O)c1ccc(NC(=O)c2cc(-c3cccs3)nc3ccccc23)cc1,?,0%,?,?,?,?
O=C1C=C(c2ccc(C(=O)O)cc2)C[C@@H](c2ccc(F)cc2)C1,-5%,0%,-10%,-4%,-2%,-29%
COc1ccc2nc3oc(C(=O)NCc4ccccc4OC)cc3cc2c1,nt,-12%,1%,nt,-19%,9%
CCOc1nc(Nc2ccc(F)cc2)nc(N2CCN(c3ccc(OC)cc3)CC2)n1,-2%,-10%,15µM*,-2%,5%,?
O=C(NNC(=O)c1ccccc1O)c1cccc(Br)c1,-14%,-28%,?,-27%,-1%,?
O=[N+]([O-])c1ccc(-c2csc(N3CCc4ccccc4C3)n2)cc1,2%,8%,-1%,0%,5%,-12%
Cc1ccc2c(c1)c1c(n2CC(O)CNC2CCCCC2)CCCC1 (centres undefined),21µM*,-104%,15µM*,16µM*,?,23µM*
O=C(NCc1cn(-c2ccccc2)nc1-c1ccc(F)cc1)c1cccc([N+](=O)[O-])c1,-10%,16%,?,-5%,-24%,?
COc1ccc(Cl)cc1-c1cc(C(=O)Nc2ccc(C)c(NS(C)(=O)=O)c2)[nH]n1,21µM*,-73%,21µM*,23µM*,?,18µM*
Cc1[nH]n(-c2ccccc2)c(=O)c1N=Nc1ccc(Cl)cc1,1%,0%,1%,-4%,1%,-6%
